VP16 counter = VP16 counterscreen qHTS for inhibitors of ROR gamma transcriptional activity; actives 3.5% (n = 310,000); Potency, µM (highest dose often 53.6 µM), inactives show top-dose activity, negative = inhibition, hits mostly inhibitors; Drosophila S2 Gal4-VP16 UAS-luciferase, luminescence, 20 h;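 note: Gal4-VP16 expression switched on by copper sulfate through the metallothionein promoter; potency is the fitted concentration of half-maximal effect; nearly all actives have a fitted effect of over 50% in size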
RORgamma inh = qHTS for inhibitors of ROR gamma transcriptional activity | Potency, µM (highest dose often 53.6 µM), inactives show top-dose activity change, negative = inhibition, usual class: inhibitors | actives 5.4% (n = 310,000) | Drosophila S2 Gal4-RORgamma UAS-luciferase reporter, 20 h | AID 2551, 2010; note: potency is the fitted concentration of half-maximal effect; nearly all actives have a fitted effect of over 60% in size
Target sequence (P51450 whole entry, looked up, the tested form may be a part): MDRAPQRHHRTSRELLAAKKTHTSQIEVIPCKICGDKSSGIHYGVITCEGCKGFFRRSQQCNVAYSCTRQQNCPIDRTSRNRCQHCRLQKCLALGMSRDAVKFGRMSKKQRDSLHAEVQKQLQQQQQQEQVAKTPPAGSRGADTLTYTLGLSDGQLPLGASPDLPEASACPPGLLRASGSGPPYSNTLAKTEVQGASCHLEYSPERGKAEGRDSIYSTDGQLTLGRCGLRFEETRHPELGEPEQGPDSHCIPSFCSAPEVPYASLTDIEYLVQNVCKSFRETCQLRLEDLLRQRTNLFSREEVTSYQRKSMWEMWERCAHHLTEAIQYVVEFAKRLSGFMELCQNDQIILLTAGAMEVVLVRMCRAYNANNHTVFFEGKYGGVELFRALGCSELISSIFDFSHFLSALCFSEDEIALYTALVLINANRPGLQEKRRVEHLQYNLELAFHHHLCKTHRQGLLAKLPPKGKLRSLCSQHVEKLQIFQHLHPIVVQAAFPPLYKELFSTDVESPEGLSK
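Stable Schneider cell line, Gal4 DNA-binding domain fused to ROR gamma, UAS-luciferase. Cmpd 1 hr RT → CuSO4 700 uM final → 20 hr RT → luciferase reagent 10 min → luminescence.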
LDHA inh = qHTS assay for inhibitors of human lactate dehydrogenase. purified LDHA, NADH/diaphorase-resazurin fluorescence; active compounds read low. activity change, % (values are at about 110 or 230 µM). actives 0.15% (n = 480,000). AID 1347041, 2019; in the data active = activity change below about -30%; inconclusive = mostly about -25% to -30%;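 note: plate controls were DMSO wells for no effect and wells without enzyme for full effect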
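LDH5 2 nM; NADH 0.06 mM, pyruvate 0.2 mM; 200 mM Tris pH 7.4, EDTA, Tween-20; 5 min RT. Detection: diaphorase 0.133 mg/mL + resazurin 37 µM, fluorescence ex540/em590 at 0 and 20 min; normalized to enzyme-free and DMSO wells.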
IL1B secr inh = qHTS for Inhibitors of Inflammasome Signaling: IL-1-beta AlphaLISA Primary Screen. THP-1 LPS/ATP IL-1B secretion, AlphaLISA, 16 h; active compounds read low. activity change, % at 57.5 µM. actives 4.7% (n = 360,000); in the data active = activity change below about -50%; inconclusive = mostly about -30% to -49%
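Secreted IL-1B measured by AlphaLISA bead assay after 16 h compound exposure of THP-1 cells; compounds (final up to 57.5 uM) added 1 h before LPS (250 ng/mL) and ATP (1.25 mM) stimulation; lower signal means less secretion.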
TDP1 cell CPT = qHTS for Inhibitors of human tyrosyl-DNA phosphodiesterase 1 (TDP1): qHTS in cells in presence of CPT | chicken DT40 Tdp1-/-;hTDP1 cells + 20 nM CPT, ATP luminescence, 48 h | Potency, µM (series often up to 46.2 µM), inactives show at the top dose activity change, negative = growth inhibition, usual class: inhibitors | actives 12% (n = 420,000) | AID 686979, 2013; note: potency is the fitted concentration of half-maximal effect; nearly all actives have a fitted effect of over 55% in size
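Chicken DT40 Tdp1-/- cells complemented with human TDP1, 400 cells/well, exposed to compounds plus 20 nM camptothecin for at least 48 h at 37 C; viability read as ATP content by CellTiter-Glo luminescence.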
TDP1 cell noCPT = qHTS for Inhibitors of human tyrosyl-DNA phosphodiesterase 1 (TDP1): qHTS in cells in absence of CPT | DT40 Tdp1-/- hTDP1 cells, no CPT, ATP luminescence, 48 h | Potency, µM (titrated, usually from 46.2 µM), for the others: top-dose activity change, negative = growth inhibition, usual class: inhibitors | actives 15% (n = 420,000); note: potency is the fitted concentration of half-maximal effect; nearly all actives have a fitted effect of over 55% in size
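Growth of hTDP1-complemented DT40 Tdp1-knockout cells is measured by ATP luminescence after at least 48 hr compound exposure at 37 °C, with DMSO substituting for the 20 nM CPT used in the parallel screen.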
* marks the source's active call; other numbers are inactive results; ? = inconclusive; . = no result shown; [ ] = another dose, or the depositor's remark. Compounds with a hit are over-represented: about 18% of the library has one in this group of screens. Unless noted, calls come from the whole dose curve; as a rule, active = well fitted curve in the direction sought with a large enough effect; inconclusive = small, poorly fitted or top-dose-only effect, or another doubt; inactive = no such curve, though single readings can be large; an effect the other way counts as inactive or inconclusive. Unless noted, % is set by controls: 0 for no effect and ±100 for the full control effect.

SMILES | VP16 counter | RORgamma inh | LDHA inh | IL1B secr inh | TDP1 cell CPT | TDP1 cell noCPT
CC(C)CCNC(=O)C1CC2Cn3c(nc4cc(Cl)c(Cl)cc43)C2N1C (stereo not given) | . | . | 0 | -21 | ? | 23µM*
Cc1ccc(S(=O)(=O)Nc2ccc3c(c2)CC(=O)N([C@H](C)CO)C[C@H](C)[C@H](CN(C)Cc2ccc4c(c2)OCO4)O3)cc1 | . | . | 5 | 50 | 21µM* | 18µM*
CCOc1ccccc1NC(=S)NCCc1ccc(F)cc1 | 10µM* | 1.6µM* | -5 | 1 | ? | ?
N#Cc1ccccc1-c1ccc(COc2ccccc2C(N)=O)cc1 | . | . | 4 | . | . | .
Cc1cccc(-c2noc(CN(C(=O)C(c3ccccc3)c3ccccc3)C(C)C)n2)c1 | -11% | 1% | -5 | -16 | ? | 16µM*
COC(=O)CN(c1cc(Cl)ccc1OC)S(=O)(=O)c1ccc(OC)c(OC)c1 | -6% | 8% | -2 | 13 | ? | -24%
COc1cccc(NC(=O)CCc2nnc3n(CCc4ccccc4)c(=O)c4ccccc4n23)c1 | . | . | 4 | . | . | .
O=C(NCCc1ccc2c(c1)OCCO2)c1cc(F)cc(F)c1 | ? | ? | 3 | 4 | 21µM* | 16µM*
NC(=S)Nc1cccc2ncccc12 | . | . | -22 | . | . | .
O=C(NC(=S)Nc1ccc(Br)cc1)C1CCCCC1 | 7.9µM* | 5µM* | 1 | 0 | 0% | -13%
CC(=O)c1cccc(NC(=O)Cc2ccc(NC(=O)N3CCCCc4ccccc43)cc2)c1 | . | . | -3 | . | ? | 16µM*
CCOC(=O)CC(=O)CSc1nc2c(sc(=S)n2-c2ccc(OCC)cc2)c(=O)[nH]1 | -4% | 179% | 10 | -53* | -11% | ?
O=Cc1ccc2c(c1)OCCOCCOCCO2 | . | . | 1 | . | . | .
CC1(OC(=O)CCc2ccccc2)C(=O)C=C2C=C(c3ccc(C#N)cc3)OC=C2C1=O (stereo not given) | -1% | 28% | . | . | . | .
O=C(CSc1nnnn1C1CCCC1)N1CCN(S(=O)(=O)c2ccc3ccccc3c2)CC1 | . | . | 6 | . | . | .
Cc1cc(N2CCCC2=O)ccc1S(=O)(=O)Nc1c(C)nn(C)c1C | -24% | ? | 1 | 34 | ? | 9.2µM*
Cn1c(=O)c2[nH]c(CN3CCN(Cc4ccccc4)CC3)nc2n(C)c1=O | -19% | 5% | 5 | 12 | -20% | -14%
O=C(c1ccco1)N1CCC2(CC1)CCN(c1cccc(-c3ccccc3)c1)CC2 | 12% | 22% | . | . | ? | ?
O=C(c1cc2n(n1)C(C(F)(F)F)CC(c1ccc(F)cc1)N2)N1CCCC1 (stereo not given) | -4% | -17% | -6 | -7 | -25% | ?
Cc1cc(C)c2oc(C(=O)Nc3ccc(S(N)(=O)=O)cc3)cc(=O)c2c1 | . | . | 0 | . | . | .
CCOC(=O)c1c(C)c(C(=O)Nc2cc(OC)ccc2OC)c(C)n1CC | -5% | 17% | 5 | -2 | 6.5µM* | 18µM*
COc1ccc(OC)c(-c2csc(NC(=O)C3=COCCO3)n2)c1 | . | . | -1 | -12 | 16µM* | 18µM*
CCO[C@@H]1OC(C(N)=O)=C[C@H](c2ccc(C(F)(F)F)cc2)[C@H]1CCCO | 5% | 1% | -2 | 10 | -17% | -17%
c1ccc(C2CC(c3ccccc3)n3c(nc4ccccc43)N2)cc1 (stereo not given) | -11% | ? | -8 | 60 | 16µM* | 15µM*
COc1cc2c(NC3CCN(C)CC3)nc(N3CCCCC3)nc2cc1OCCOCCN1CCCC1 | . | . | 6 | . | 13µM* | ?
SMILES | VP16 counter | RORgamma inh | LDHA inh | IL1B secr inh | TDP1 cell CPT | TDP1 cell noCPT
COc1cccc(NC(=O)COC(=O)c2c3c(nc4ccccc24)CCC(C)C3)c1 (stereo not given) | -24% | 42% | 4 | 0 | 8.2µM* | 9.2µM*
CCOC(=O)c1c(C)cc(=O)oc1C | -4% | -21% | 0 | 4 | 1% | -7%
O=C(Nc1nc(-c2ccc3c(c2)OCO3)cs1)C1COc2ccccc2O1 (stereo not given) | -4% | ? | -10 | -21 | -1% | ?
CCOC(=O)C1(CC2CC2)CCN(Cc2ccc3cccc(F)c3n2)CC1 | 29% | 10% | 0 | ? | 21µM* | 16µM*
CCc1cccc(C)c1-n1nnnc1C(C)(CC)Nc1ccc2c(c1)OCCO2 (stereo not given) | . | . | 4 | . | . | .
Cc1ccc(Nc2c3c(nc4ccccc24)CCC3)c(Br)c1 | . | . | 6 | . | . | .
O=C(c1ccccc1Br)N(Cc1ccco1)Cc1ccco1 | . | . | -10 | . | 13µM* | 15µM*
O=C1CC(c2ccccc2)CC(O)=C1C=NCc1ccccc1Cl (stereo not given) | 0% | 41% | -3 | 37 | 2.3µM* | 2.3µM*
CC1=C(/C=C/C(C)=C\C=C\C(C)=C\C=C\C=C(C)\C=C\C=C(C)\C=C\C2=C(C)C[C@@H](O)CC2(C)C)C(C)(C)C[C@H](O)C1 | -12% | ? | . | . | . | .
Cc1ccc(-n2nnnc2SCn2nnc3ccccc3c2=O)cc1 | ? | ? | -1 | -5 | ? | 13µM*
O=C(CN1CCN(S(=O)(=O)c2ccccc2F)CC1)Nc1ccnn1C1CCCC1 | . | . | -1 | 16 | ? | 21µM*
C/C(=N/Nc1ccc(S(=O)(=O)Nc2ccccc2)cc1[N+](=O)[O-])c1cccnc1 | . | . | 4 | . | . | .
O=C(COC(=O)c1ccc2[nH]c3c(c2c1)CCCC3)Nc1ccccc1Cl | -10% | 3% | -2 | 22 | -7% | 0%
COc1cccc(-c2c(C(=O)N/N=C/c3ccoc3)nnn2-c2nonc2N)c1 | ? | 13µM* | 1 | 8 | 3% | 2%
Cc1ccc(C)c(N2CCN(C(=O)Cn3cnc4sc(C)c(S(=O)(=O)N5CCN(c6ncccn6)CC5)c4c3=O)CC2)c1 | . | . | -2 | . | 18µM* | 9.2µM*
CC(=O)N1c2ccc(S(=O)(=O)NCC3CCC(C(=O)Nc4cccc(C)n4)CC3)cc2CC1C (stereo not given) | ? | 21% | -6 | -2 | 26µM* | 18µM*
CCCNC(=S)N1CCC(C(=O)c2ccc(Cl)cc2)CC1 | -2% | -11%[1.91 µM] | -2 | 29 | 23µM* | ?
Cn1c(CN2CCOCC2)nc2cc(NC(=O)c3ccccc3Cl)ccc21 | 4% | 7% | 3 | 8 | -14% | -15%
O=C1N(Cc2ccccc2Cl)c2ccccc2C1(O)c1c[nH]c2ccccc12 (stereo not given) | . | . | 2 | . | 16µM* | ?
O=C(c1ccc(S(=O)(=O)Cc2ccccc2F)c([N+](=O)[O-])c1)N1CCCCCC1 | 7% | 22% | 1 | -79* | ? | 23µM*
COc1ccc(-c2nc(C(N)=O)c3[nH]c(=O)n(-c4cccc(Cl)c4)c3n2)cc1OC | ? | ? | -6 | 11 | ? | 21µM*
